Screening results as filed in PubChem.
The entries come from a sample that favours hits as a whole.
VHR inh color: VHR1 phosphatase inhibitors, primary screen, biochemical, colorimetric, HTS. Dual specificity protein phosphatase 3 (Homo sapiens), P51452. recombinant VHR phosphatase, colorimetric substrate read-out. 50,000 compounds, 0.7% hits. inhibition, % at 20 µM. AID 1992, 2009; in the data active = inhibition above about 60%
Target sequence (P51452 whole entry, looked up): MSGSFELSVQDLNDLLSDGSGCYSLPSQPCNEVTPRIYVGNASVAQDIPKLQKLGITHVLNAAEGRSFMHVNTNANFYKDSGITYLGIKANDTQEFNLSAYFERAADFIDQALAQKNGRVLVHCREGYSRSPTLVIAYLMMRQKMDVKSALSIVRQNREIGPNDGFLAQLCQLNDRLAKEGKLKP
An asterisk follows results filed as active.

SMILES	VHR inh color
O=C1N=c2ccccc2=C1c1sc(Nc2cccc(O)c2)nc1O	-0.2
CC(=O)c1ccc(NC(=O)c2ccc(-c3ccc(Cl)cc3Cl)o2)cc1	-0.1
Cc1cccc(NC(=O)C(C)Oc2ccccc2)c1C (stereo not given)	-39.2
COc1ccc(C)cc1NC(=O)CN(Cc1ccccc1)S(=O)(=O)c1ccc(OC)c(OC)c1	-14.2
COc1cc(/C=C2/SC(=S)N(c3ccccc3)C2=O)cc(Br)c1OC(=O)c1ccc(C)cc1	-3.7
CC(=O)Oc1cccc2c1C(=O)c1ccccc1C2=O	103.1
Cc1ccc(/C=C2\SC(=S)N(CC(C)C)C2=O)o1	87.1*
Cc1cc(=O)oc2cc(OCc3ccc(F)cc3)c(Cl)cc12	-1.7
O=C1NC(=O)N(c2ccc(Cl)cc2)C(=O)/C1=C\c1ccc(-c2ccccc2[N+](=O)[O-])o1	-7.9
CCN1C(=O)/C(=C\c2cc(Cl)ccc2OCc2ccccc2)SC1=S	105.4*
Cc1cc(C)nc(NC(=O)c2ccc(F)cc2)c1	23.4
O=C(O)c1ccc(-c2cc(Cl)ccc2Cl)o1	2.4
COc1ccc(/C(C)=N\N=C2\NC(=O)CC(C(=O)NCCc3ccc(S(N)(=O)=O)cc3)S2)cc1 (stereo not given)	-3.5
COc1ccc(OC)c2c1C(=O)c1ccccc1C2=O	94.5*
O=C1CC(=O)N(c2cccc(Cl)c2)N1	74.6*
COc1ccc(/C=C(/NC(=O)c2cc(OC)c(OC)c(OC)c2)C(=O)NC(C(=O)O)C(C)C)c(OC)c1 (stereo not given)	-3.0
N#CCOc1ccccc1/C=C1/Sc2ccccc2C1=O	-11.1
O=C1NC(=S)N(c2ccc(F)cc2)C(=O)/C1=C/c1ccc(Br)o1	94.5*
CN1C(=O)/C(=C\c2cc(Cl)ccc2OCc2ccc(F)cc2)SC1=S	-13.7
Cc1ccc(NC2CC(C)N(C(=O)C(C)C)c3ccc(C)cc32)cc1 (stereo not given)	-15.0
Cc1ccc(/C=C(\C#N)c2nc(-c3cccc([N+](=O)[O-])c3)cs2)o1	21.0
O=C1NC(=S)N(c2ccccc2)C(=O)/C1=C/c1ccco1	66.9*
CC1CCc2c(sc(NC(=O)c3ccccc3)c2C(N)=O)C1 (stereo not given)	1.5
O=C1CSC2=NCN(c3cccc(Cl)c3)CN12	1.2
C=CCN1C(=O)NC(=O)/C(=C\c2ccc(OCc3ccc(Cl)cc3)c(OC)c2)C1=O	-31.9
SMILES	VHR inh color
CCOC(=O)c1[nH]nc2c1C(=O)N(c1ccc(OC)c(Br)c1)C2=O	3.5
COc1cc(/C=N/n2cnnc2)cc(I)c1OCCOc1cc(C)ccc1C(C)C	4.4
Cc1cccc(NC(=O)C2CC2(c2ccccc2)c2ccccc2)c1C (stereo not given)	4.8
N/C(=N\OC(=O)c1ccc([N+](=O)[O-])cc1)c1ccccc1Cl	-3.6
Fc1ccc(NC(=S)NCCN2CCOCC2)cc1	91.1
COc1cc(/C=C2\SC(=S)N(NC(=O)c3ccccc3Br)C2=O)ccc1O	5.0
CCOc1cc(C(=O)Nc2ccc(Cl)c(-c3nc4ncccc4o3)c2)cc(OCC)c1OCC	-20.6
Cc1cc2nc(Nc3nc(O)cc(=O)[nH]3)nc(C)c2cc1C	21.0
O=C1NC(=S)N(c2ccc(Cl)cc2)C(=O)/C1=C/c1ccc(-c2ccc(C(=O)O)cc2)o1	18.6
CC1=C(C)CC2C(=O)N(c3ccc(-c4ccc([N+](=O)[O-])cc4)cc3)C(=O)C2C1 (stereo not given)	-16.3
COc1cc2c(cc1NC(=O)C/C(C)=N/NC(=O)c1ccoc1C)oc1ccccc12	-17.8
Cc1cc([N+](=O)[O-])ccc1-c1ccc(/C=C2/C(=O)NC(=S)N(c3ccc(Cl)cc3)C2=O)o1	45.6
Cc1ccc(/C=C2/SC(=S)N(CCC(=O)O)C2=O)o1	13.1
O=C1NC(=S)N(c2ccccc2F)C(=O)/C1=C/c1ccc(Sc2ccccc2)o1	23.5
Cc1ccc(N2NC(=O)/C(=C\c3cccc([N+](=O)[O-])c3)C2=O)cc1	22.0
COC(=O)C1C2C(=O)N(c3ccc([N+](=O)[O-])cc3)C(=O)C12c1ccc(Cl)cc1 (stereo not given)	102.2*
CC(=O)c1cccc(NC(=O)CCCOc2ccccc2)c1	-12.9
O=C1NC(=O)/C(=C\c2cccc(Cl)c2)S1	-4.1
COc1ccccc1NC(=O)CCN1C(=O)S/C(=C/c2ccc(OC)c(OC)c2)C1=O	-5.3
COc1ccc(CN=Cc2c(O)n(-c3cccc(Cl)c3)c(=O)[nH]c2=O)cc1	-10.9
CC(CC(=O)Nc1ccc(Br)cc1)c1ccccc1 (stereo not given)	-12.2
Cc1ccc(C=C2C(=O)NC(=S)N(c3ccccc3F)C2=O)s1	12.0
CCOc1cc(/C=N/O)ccc1OCc1ccc(Cl)cc1	116.4*
O=C(Nc1ccccc1)C1C2C3CCC(C3)C12 (stereo not given)	-4.7
COCCCN1C(=O)/C(=C\c2ccccc2O)C(C(=O)OC)=C1C	2.8
SMILES	VHR inh color
COc1cccc(CN2CCN(C3CCCC(C)C3)CC2)c1OC (stereo not given)	11.2
CCN1C(=O)/C(=C\c2cc(Cl)c(OCc3ccccc3)c(OC)c2)SC1=S	3.1
O=C1NC(=O)N(c2ccc(Cl)cc2)C(=O)/C1=C/c1ccc(Br)o1	13.8
O=C(Nc1ccccc1C(F)(F)F)c1ccc(-c2cc(Cl)ccc2Cl)o1	112.3*
COc1cc(/C=C2\C(=O)NN(c3ccc(Cl)c(Cl)c3)C2=O)c([N+](=O)[O-])cc1OC	6.6
O=C(COc1ccccc1)Nc1ccc(Br)c(Cl)c1	4.4
COc1ccc(C2CC(=O)Nc3c2cc(Br)c2ccccc32)cc1OC (stereo not given)	67.3*
O=C(Nc1ccc(Br)cc1)C1C2C3CCC(C3)C12 (stereo not given)	-9.1
O=C(Nc1ccc(Cl)cc1)C1C2C3CCC(C3)C12 (stereo not given)	118.0*
Cc1ccc(/C(O)=C/c2nc3ccc([N+](=O)[O-])cc3oc2=O)o1	5.5
O=C1NC(=O)N(c2ccccc2)C(=O)/C1=C\c1ccc(-c2ccc(C(=O)O)cc2)o1	-19.6
O=c1c2ccccc2nc(-c2ccccc2)n1-c1ccccc1Br	-1.2
CC(C)(C)c1ccc(Cn2c(-c3nonc3N)nc3ccccc32)cc1	60.3*
CC(C)C1=NN2C(=N)/C(=C/c3ccc(-c4cccc([N+](=O)[O-])c4)o3)C(=O)N=C2S1	16.1
O=C(Cn1cc(/C=C2\NC(=O)NC2=O)c2ccccc21)Nc1ccccc1	-14.7
COc1ccc(-c2ccc(/C=C3\C(=O)NC(=O)N(c4ccc(Cl)cc4)C3=O)o2)c([N+](=O)[O-])c1	2.1
Cc1ccc(/C=C(\C#N)c2nc(-c3ccc(C)c(C)c3)cs2)o1	59.7
CC(=O)c1cccc(NC(=O)c2ccc(-c3ccc(Cl)cc3Cl)o2)c1	109.2*
O=C(O)C1Nc2c(Cl)cc(Cl)cc2C2C=CCC12 (stereo not given)	96.8*
O=C1NC(=S)NC(=O)C1=Cc1ccc(-c2ccc(C(=O)O)cc2)o1	88.8*
O=C1C2C(c3ccc([N+](=O)[O-])cc3)OC3(C(=O)c4ccccc4C3=O)C2C(=O)N1c1ccc(Cl)cc1 (stereo not given)	-12.0
O=C(Nc1cccc2nsnc12)c1cccc(Br)c1	-30.0
O=C1NN(c2ccccc2)C(=O)/C1=C/c1ccc(-c2cccc([N+](=O)[O-])c2)o1	-0.9
CCOC(=O)c1[nH]cnc1C(=O)Nc1ccc(Br)cc1	-21.7
